Source: PubChem BioAssay (NCATS)
Results filed as inconclusive are left out. A number with no mark means an inactive call. Calls of active or inactive are those of the source. Calls follow the shape of the dose curve; as a rule, active = well fitted inhibition curve with a large enough effect; inconclusive = small, poorly fitted or top-dose-only effect; inactive = flat fitted curve, though single readings scatter.

Tested on: CP297
Experiment: qHTS profiling for inhibitors of Plasmodium falciparum proliferation (AID 504749); also: nearly all actives have a fitted effect of over 60% in size;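 as to activity, negative = inhibition: 0% = DMSO vehicle and full inhibition = artemisinin control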
Settings: P. falciparum in erythrocytes, SYBR Green DNA, 72 h; series mostly up to 28.7 µM; activity, negative = inhibition: at the top concentration
Procedure, shortened: (§1)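 SYBR Green fluorescence (ex 485 nm, em 535 nm) reports parasite DNA after 72 h compound exposure of infected red cells at 0.3% parasitemia, 2.5% hematocrit; signal normalized to 0.29 uM artemisinin and vehicle wells.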
Potency is read from the fitted curve at half-maximal effect.

Point of comparison: `CCCCC(=O)O[C@]1(C(=O)CO)[C@H](C)C[C@H]2[C@@H]3CCC4=CC(=O)C=C[C@]4(C)[C@@]3(F)[C@@H](O)C[C@@]21C`, “activity, negative = inhibition” value -9.08%. Against it:
- C=C1C(=CC=C2CCC[C@@]3(C)[C@@H]2CC[C@H]3[C@H](C)CCCC(C)C)C[C@@H](O)C[C@@H]1O — higher, -7.27%
- CCCCCCCC(=O)O — higher, 5.53%
- O=CCCCC=O — higher, 1.05%
- O=C(O)CCC(=O)C(=O)O — higher, -2.03%
- O=C(O)c1cc(=O)c2c3nc4ccccc4oc-3cc(=O)c2[nH]1 — lower, -13.9%
- C#C[C@]1(O)CC[C@H]2[C@@H]3CCC4=CCCC[C@@H]4[C@H]3C(=C)C[C@@]21CC — higher, -3.43%
- CCN(CC)CCOc1ccc(-c2nc3cc(Cl)ccc3s2)cc1 — lower, -17.7%
- CN(C)CCCN1c2ccccc2C(C)(C)c2ccccc21 — lower, -11%
- IC(I)I — higher, 5.25%
- CC1=C(/C=C/C(C)=C/C=C/C(C)=C/CO)C(C)(C)CCC1 — lower, -19.9%
- NC(=O)c1ncn(C2OC(CO)C(O)C2O)n1 (configuration not stated) — lower, -15.4%

With `CCOC(=O)C1=C(C)NC(C)=C(C(=O)OCC)C1c1ccccc1C=CC(=O)OC(C)(C)C` the Potency was 16.9 µM (active).
In the case of `CCCCCCOc1ccc(C(=N)N(CCCC)CCCC)c2ccccc12`, the Potency is reported as 16.9 µM (active).
`COC(=O)C1=C(C#N)NC(C)=C(C(=O)OC(C)C)C1c1cccc([N+](=O)[O-])c1` (configuration not stated) was tested, and the Potency was 13.5 µM (active).
With `CC[C@@]1(O)C(=O)OCc2c1cc1n(c2=O)Cc2cc3c([N+](=O)[O-])cccc3nc2-1` the Potency was 12 µM (active).
For `COc1cc(-c2ccc(-[n+]3nc(-c4ccccc4)nn3-c3ccc([N+](=O)[O-])cc3)c(OC)c2)ccc1-[n+]1nc(-c2ccccc2)nn1-c1ccc([N+](=O)[O-])cc1`, the Potency was 16.9 µM (active).

Tested on: CP305
Experiment: as above
Settings: P. falciparum in erythrocytes, SYBR Green DNA, 72 h; series mostly up to 28.7 µM; activity, negative = inhibition: at the top concentration
Procedure, shortened: as §1

Point of comparison: `CCCCC(=O)O[C@]1(C(=O)CO)[C@H](C)C[C@H]2[C@@H]3CCC4=CC(=O)C=C[C@]4(C)[C@@]3(F)[C@@H](O)C[C@@]21C`, “activity, negative = inhibition” value -14%. Against it:
- C=C1C(=CC=C2CCC[C@@]3(C)[C@@H]2CC[C@H]3[C@H](C)CCCC(C)C)C[C@@H](O)C[C@@H]1O — higher, 0.646%
- O=C(COc1ccc(Cl)cc1)OCCNC12CC3CC(CC(C3)C1)C2 — higher, -8.88%
- CCCCCCCC(=O)O — higher, 10.5%
- O=CCCCC=O — higher, -9.42%
- O=C(O)CCC(=O)C(=O)O — higher, -0.473%
- O=C(O)c1cc(=O)c2c3nc4ccccc4oc-3cc(=O)c2[nH]1 — higher, -13.8%
- CC(Cc1ccc(O)c(O)c1)C(C)Cc1ccc(O)c(O)c1 (configuration not stated) — higher, -5.33%
- CCN(CC)CCOc1ccc(-c2nc3cc(Cl)ccc3s2)cc1 — lower, -18.5%
- CN(C)CCCN1c2ccccc2C(C)(C)c2ccccc21 — lower, -17.6%
- CC1=C(/C=C/C(C)=C/C=C/C(C)=C/CO)C(C)(C)CCC1 — higher, -10.7%
- NC(=O)c1ncn(C2OC(CO)C(O)C2O)n1 (configuration not stated) — higher, -7.24%

With `O=C(Nc1ccc(Br)cc1)c1cc(Br)c(Br)s1` the Potency was 16.9 µM (active).
`COC(=O)C1=C(C#N)NC(C)=C(C(=O)OC(C)C)C1c1cccc([N+](=O)[O-])c1` (configuration not stated) was tested, and the Potency was 13.5 µM (active).
With `CC[C@@]1(O)C(=O)OCc2c1cc1n(c2=O)Cc2cc3c([N+](=O)[O-])cccc3nc2-1` the Potency was 8.49 µM (active).

Tested on: CP315
Experiment: as above
Settings: P. falciparum in erythrocytes, SYBR Green DNA, 72 h; series mostly up to 28.7 µM; activity, negative = inhibition: at the top concentration
Procedure, shortened: as §1

Point of comparison: `IC(I)I`, “activity, negative = inhibition” value -0.13%. Against it:
- C=C1C(=CC=C2CCC[C@@]3(C)[C@@H]2CC[C@H]3[C@H](C)CCCC(C)C)C[C@@H](O)C[C@@H]1O — lower, -1.48%
- O=C(COc1ccc(Cl)cc1)OCCNC12CC3CC(CC(C3)C1)C2 — higher, -0.121%
- CCCCCCCC(=O)O — lower, -0.39%
- O=CCCCC=O — higher, 2.04%
- CCCCC(=O)O[C@]1(C(=O)CO)[C@H](C)C[C@H]2[C@@H]3CCC4=CC(=O)C=C[C@]4(C)[C@@]3(F)[C@@H](O)C[C@@]21C — higher, 12.2%
- O=C(O)CCC(=O)C(=O)O — lower, -0.718%
- O=C(O)c1cc(=O)c2c3nc4ccccc4oc-3cc(=O)c2[nH]1 — lower, -4.13%
- CC(Cc1ccc(O)c(O)c1)C(C)Cc1ccc(O)c(O)c1 (configuration not stated) — lower, -7.8%
- C#C[C@]1(O)CC[C@H]2[C@@H]3CCC4=CCCC[C@@H]4[C@H]3C(=C)C[C@@]21CC — higher, 0.277%
- CCN(CC)CCOc1ccc(-c2nc3cc(Cl)ccc3s2)cc1 — lower, -8.73%
- CN(C)CCCN1c2ccccc2C(C)(C)c2ccccc21 — lower, -14.5%
- CC1=C(/C=C/C(C)=C/C=C/C(C)=C/CO)C(C)(C)CCC1 — lower, -1.92%
- O=S(=O)(O)c1cc(O)c2c(N=Nc3ccc(Nc4ccccc4)c4c(S(=O)(=O)O)cccc34)cc(S(=O)(=O)O)cc2c1 — lower, -22.3%
- NC(=O)c1ncn(C2OC(CO)C(O)C2O)n1 (configuration not stated) — lower, -8.03%
- Clc1cc(Cl)c(OCC#CI)cc1Cl — lower, -14.6%

For `CCOC(=O)C1=C(C)NC(C)=C(C(=O)OCC)C1c1ccccc1C=CC(=O)OC(C)(C)C`, the Potency was 10.7 µM (active).
With `O=C(Nc1cccc(C(F)(F)F)c1)c1cc(Br)cc(Br)c1O` the Potency was 15.1 µM (active).

Tested on: CP325
Experiment: as above
Settings: P. falciparum in erythrocytes, SYBR Green DNA, 72 h; series mostly up to 28.7 µM; activity, negative = inhibition: at the top concentration
Procedure, shortened: as §1

Point of comparison: `CCCCCCCC(=O)O`, “activity, negative = inhibition” value -0.123%. Against it:
- C=C1C(=CC=C2CCC[C@@]3(C)[C@@H]2CC[C@H]3[C@H](C)CCCC(C)C)C[C@@H](O)C[C@@H]1O — lower, -3.72%
- O=C(COc1ccc(Cl)cc1)OCCNC12CC3CC(CC(C3)C1)C2 — lower, -8.68%
- O=CCCCC=O — lower, -1.91%
- CCCCC(=O)O[C@]1(C(=O)CO)[C@H](C)C[C@H]2[C@@H]3CCC4=CC(=O)C=C[C@]4(C)[C@@]3(F)[C@@H](O)C[C@@]21C — lower, -0.378%
- O=C(O)CCC(=O)C(=O)O — higher, 1.53%
- O=C(O)c1cc(=O)c2c3nc4ccccc4oc-3cc(=O)c2[nH]1 — lower, -9.28%
- CC(Cc1ccc(O)c(O)c1)C(C)Cc1ccc(O)c(O)c1 (configuration not stated) — lower, -9.89%
- C#C[C@]1(O)CC[C@H]2[C@@H]3CCC4=CCCC[C@@H]4[C@H]3C(=C)C[C@@]21CC — higher, 5.36%
- CCN(CC)CCOc1ccc(-c2nc3cc(Cl)ccc3s2)cc1 — lower, -5.11%
- CN(C)CCCN1c2ccccc2C(C)(C)c2ccccc21 — lower, -23.9%
- IC(I)I — higher, 0.987%
- CC1=C(/C=C/C(C)=C/C=C/C(C)=C/CO)C(C)(C)CCC1 — lower, -7.8%
- O=S(=O)(O)c1cc(O)c2c(N=Nc3ccc(Nc4ccccc4)c4c(S(=O)(=O)O)cccc34)cc(S(=O)(=O)O)cc2c1 — lower, -21.7%
- NC(=O)c1ncn(C2OC(CO)C(O)C2O)n1 (configuration not stated) — lower, -3.65%

With `CCOC(=O)C1=C(C)NC(C)=C(C(=O)OCC)C1c1ccccc1C=CC(=O)OC(C)(C)C` the Potency was 12 µM (active).
In the case of `CC(=O)Oc1cc(C)c(OC(C)=O)c2ccccc12`, the Potency is reported as 15.1 µM (active).
